Measured values: PubChem BioAssay (NCATS)
Results filed as inconclusive are left out. A structure can be active in one record and inactive in another. Active and inactive are the calls of the source. Calls come from the whole dose curve; as a rule, active = well fitted inhibition curve with a large enough effect; inconclusive = small, poorly fitted or top-dose-only effect; inactive = flat fitted curve, though single readings scatter.

Legend:
Test in all cases: qHTS profiling for inhibitors of Plasmodium falciparum proliferation (AID 504749); note: nearly all actives have a fitted effect of over 60% in size
Conditions in all cases: P. falciparum in erythrocytes, SYBR Green DNA, 72 h; series mostly up to 28.7 µM
[1] = system: CP192
Method in brief: (§1)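 P. falciparum-infected erythrocytes (0.3% parasitemia, 2.5% hematocrit final) were exposed to compounds for 72 h at 37 C in 5% CO2, then lysed with SYBR Green buffer overnight at room temperature; parasite DNA fluorescence was normalized to artemisinin and DMSO controls.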

[2] = system: CP194
Method in brief: as §1

[3] = system: CP201
Method in brief: as §1

[4] = system: CP203
Method in brief: as §1

[5] = system: CP211
Method in brief: as §1

[6] = system: CP215
Method in brief: as §1

[7] = system: CP217
Method in brief: as §1

[8] = system: CP237
Method in brief: as §1

[9] = system: CP238
Method in brief: as §1

[10] = system: CP247
Method in brief: as §1

Measured: Potency
Potency is the fitted concentration of half-maximal effect.

O=C1CCO1
inactive: all assays above

O=C1CN(O)C(c2ccccc2)=c2cc(Cl)ccc2=N1
inactive: all assays above

C[N+]1(C)C2CCC1CC(OC(=O)c1c[nH]c3ccccc13)C2 (centres undefined)
inactive: all assays above

c1ccc2cc(CC3=NCCN3)ccc2c1
inactive: all assays above

C=CCN1CCC23c4c5ccc(O)c4O[C@H]2C(=O)CC[C@@]3(O)C1C5 (some centres undefined)
inactive: all assays above

O=Cc1ccco1
inactive: all assays above

O=C(CS(=O)C(c1ccccc1)c1ccccc1)NO (centres undefined)
inactive: all assays above

O=C(O)C(Cl)(Cl)Cl
inactive: all assays above

ClC1C(Cl)C(Cl)C(Cl)C(Cl)C1Cl (centres undefined)
inactive: all assays above

CC(=O)OO
inactive: all assays above

CC(C)Nc1ccc(Nc2ccccc2)cc1
active: [1] 5.36 µM | [2] 3.38 µM | [3] 4.78 µM | [4] 8.49 µM | [5] 3.79 µM | [6] 4.26 µM | [7] 5.01 µM | [8] 7.94 µM | [9] 10 µM | [10] 4.47 µM

Clc1ccc(Cl)cc1
inactive: all assays above

N#CN
inactive: all assays above

O=C(OCCN1CCCCC1)C(O)(c1ccccc1)c1ccccc1
inactive: all assays above

CC(=O)O[C@H]1CC[C@H]2[C@@H]3CCC4=CC(=O)CCC4=C3C=C[C@]12C
inactive: all assays above

[N-]=[N+]=CC(=O)OCC(N)C(=O)O (centres undefined)
inactive: all assays above

O=[N+]([O-])c1ccc(F)c([N+](=O)[O-])c1
inactive: all assays above

CC(C)(C)c1cc(O)ccc1O
16.9 µM (active) and inactive: [2]
active: [4] 15.1 µM | [6] 10.7 µM | [7] 8.91 µM | [8] 6.31 µM | [9] 10 µM | [10] 4.47 µM
inactive: [1] | [3]
12 µM (active) and inactive: [5]

CCCC(C)C1(CC)C(=O)NC(=O)NC1=O (centres undefined)
inactive: all assays above

COC([CH2][Hg])CNC(=O)c1ccccc1OCC(=O)O (centres undefined)
inactive: all assays above

CC(=O)OC1CN2CCC1CC2 (centres undefined)
inactive: all assays above

C#CC(C)(O)CC (centres undefined)
inactive: all assays above

CC(C)CCON=O
inactive: all assays above

[O]=[Cd]
inactive: all assays above

CCC1(CC)C(=O)NC(=O)N(C)C1=O
inactive: all assays above

CCC(N)Cc1c[nH]c2ccccc12 (centres undefined)
inactive: all assays above

N#CC1(N2CCCCC2)CCCCC1
inactive: all assays above

S=C=S
inactive: all assays above

C=CCN1CC[C@]23c4c5ccc(O)c4O[C@H]2[C@@H](O)C=C[C@H]3[C@H]1C5
not listed: [10]
inactive: all other assays above

Cn1sc(Cl)cc1=O
inactive: all assays above

O=CC=O
inactive: all assays above

O=C1C2CC=CCC2C(=O)N1SC(Cl)(Cl)Cl (centres undefined)
inactive: all assays above

O=C1CCCCC1CN1CCCCC1 (centres undefined)
inactive: all assays above

CCCCCCCCOC(=O)c1ccccc1C(=O)OCCCCCCCC
inactive: all assays above

Clc1ccc(C2(Cn3cncn3)OCCO2)c(Cl)c1
inactive: all assays above

O=S(=O)(O)c1cc(O)ccc1O
inactive: all assays above

CCOC(=O)c1ccccc1C(=O)OCC
inactive: all assays above
